About 7,900 targets were measured; listed, in parts, are those with a hit and a random draw of the rest. About 0.6% of all pairs of compound and target were hits. A number with no mark means an inactive call.

Chain of UniProt Q8N6D5 (Q8N6D5 whole entry, looked up): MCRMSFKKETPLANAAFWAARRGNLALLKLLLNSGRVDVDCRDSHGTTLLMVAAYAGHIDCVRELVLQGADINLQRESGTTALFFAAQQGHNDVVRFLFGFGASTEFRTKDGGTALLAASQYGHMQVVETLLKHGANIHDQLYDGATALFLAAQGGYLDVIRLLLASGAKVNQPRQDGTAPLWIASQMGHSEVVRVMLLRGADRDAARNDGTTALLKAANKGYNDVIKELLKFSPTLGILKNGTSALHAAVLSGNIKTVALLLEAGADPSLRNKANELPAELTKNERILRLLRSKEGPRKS
Chain of UniProt Q8N6H7 (Q8N6H7 whole entry, looked up): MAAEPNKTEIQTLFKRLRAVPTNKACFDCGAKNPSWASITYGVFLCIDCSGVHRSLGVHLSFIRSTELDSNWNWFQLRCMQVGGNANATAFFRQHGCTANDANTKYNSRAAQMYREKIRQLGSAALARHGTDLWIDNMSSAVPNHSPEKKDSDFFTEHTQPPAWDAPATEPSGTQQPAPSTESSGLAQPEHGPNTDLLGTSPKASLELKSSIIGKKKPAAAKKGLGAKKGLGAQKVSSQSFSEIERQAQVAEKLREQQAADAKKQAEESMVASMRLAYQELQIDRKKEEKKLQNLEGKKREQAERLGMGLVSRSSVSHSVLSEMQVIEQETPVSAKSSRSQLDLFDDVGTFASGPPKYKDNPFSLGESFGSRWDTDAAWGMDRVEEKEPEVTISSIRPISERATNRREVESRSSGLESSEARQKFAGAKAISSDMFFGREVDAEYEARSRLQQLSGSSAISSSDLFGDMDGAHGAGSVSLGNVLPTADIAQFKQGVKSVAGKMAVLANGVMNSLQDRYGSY
Chain of UniProt Q8N5I2 (Q8N5I2 whole entry, looked up): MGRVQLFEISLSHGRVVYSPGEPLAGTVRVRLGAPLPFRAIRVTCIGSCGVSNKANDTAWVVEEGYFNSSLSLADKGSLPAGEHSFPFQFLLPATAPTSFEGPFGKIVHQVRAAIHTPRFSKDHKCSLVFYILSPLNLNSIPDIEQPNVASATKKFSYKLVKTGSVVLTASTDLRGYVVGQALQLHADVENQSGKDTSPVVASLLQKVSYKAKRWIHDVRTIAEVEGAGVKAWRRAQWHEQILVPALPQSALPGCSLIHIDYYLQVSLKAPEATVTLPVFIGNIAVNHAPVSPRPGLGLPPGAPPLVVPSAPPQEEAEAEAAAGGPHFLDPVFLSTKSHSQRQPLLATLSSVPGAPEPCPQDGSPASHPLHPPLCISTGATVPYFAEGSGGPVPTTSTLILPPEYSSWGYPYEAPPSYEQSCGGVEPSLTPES
Chain of UniProt O95433 (O95433 whole entry, looked up): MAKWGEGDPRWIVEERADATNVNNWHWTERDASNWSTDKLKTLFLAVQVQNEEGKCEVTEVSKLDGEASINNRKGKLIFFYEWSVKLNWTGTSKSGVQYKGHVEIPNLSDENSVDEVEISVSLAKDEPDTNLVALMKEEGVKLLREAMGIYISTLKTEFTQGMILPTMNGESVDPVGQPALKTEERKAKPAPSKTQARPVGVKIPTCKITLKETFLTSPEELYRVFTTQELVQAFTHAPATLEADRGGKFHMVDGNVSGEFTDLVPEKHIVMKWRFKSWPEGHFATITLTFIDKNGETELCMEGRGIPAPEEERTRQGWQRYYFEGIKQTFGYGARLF
Chain of UniProt Q9BTT0 (Q9BTT0 whole entry, looked up): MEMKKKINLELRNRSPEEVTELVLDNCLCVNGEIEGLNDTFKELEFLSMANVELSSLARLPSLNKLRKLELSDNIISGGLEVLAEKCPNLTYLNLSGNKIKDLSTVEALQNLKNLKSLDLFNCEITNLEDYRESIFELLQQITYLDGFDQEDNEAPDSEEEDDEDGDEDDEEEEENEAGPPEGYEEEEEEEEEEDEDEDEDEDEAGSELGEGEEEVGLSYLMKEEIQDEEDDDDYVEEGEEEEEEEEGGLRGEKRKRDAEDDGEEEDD
Chain of UniProt Q99798 (Q99798 whole entry, looked up): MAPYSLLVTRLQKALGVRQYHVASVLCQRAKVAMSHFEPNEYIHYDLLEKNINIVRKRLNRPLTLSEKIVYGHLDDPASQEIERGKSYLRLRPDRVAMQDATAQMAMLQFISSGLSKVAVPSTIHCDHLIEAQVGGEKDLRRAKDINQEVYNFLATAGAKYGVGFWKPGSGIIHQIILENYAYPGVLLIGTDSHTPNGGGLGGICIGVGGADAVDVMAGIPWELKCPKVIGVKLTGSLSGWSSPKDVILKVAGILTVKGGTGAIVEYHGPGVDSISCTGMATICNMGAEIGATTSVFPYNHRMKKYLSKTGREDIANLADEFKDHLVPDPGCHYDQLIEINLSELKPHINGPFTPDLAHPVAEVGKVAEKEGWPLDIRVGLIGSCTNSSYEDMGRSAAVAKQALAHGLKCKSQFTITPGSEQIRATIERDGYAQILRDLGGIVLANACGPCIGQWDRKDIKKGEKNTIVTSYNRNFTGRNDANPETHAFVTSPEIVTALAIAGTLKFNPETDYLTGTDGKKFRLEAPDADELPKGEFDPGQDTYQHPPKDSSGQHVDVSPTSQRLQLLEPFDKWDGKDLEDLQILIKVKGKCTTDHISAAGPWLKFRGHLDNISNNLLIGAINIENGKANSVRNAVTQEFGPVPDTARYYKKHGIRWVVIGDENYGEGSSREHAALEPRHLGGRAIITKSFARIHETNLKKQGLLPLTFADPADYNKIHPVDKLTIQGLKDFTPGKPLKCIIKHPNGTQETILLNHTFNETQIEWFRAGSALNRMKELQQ
Chain of UniProt Q9Y6E2 (Q9Y6E2 whole entry, looked up): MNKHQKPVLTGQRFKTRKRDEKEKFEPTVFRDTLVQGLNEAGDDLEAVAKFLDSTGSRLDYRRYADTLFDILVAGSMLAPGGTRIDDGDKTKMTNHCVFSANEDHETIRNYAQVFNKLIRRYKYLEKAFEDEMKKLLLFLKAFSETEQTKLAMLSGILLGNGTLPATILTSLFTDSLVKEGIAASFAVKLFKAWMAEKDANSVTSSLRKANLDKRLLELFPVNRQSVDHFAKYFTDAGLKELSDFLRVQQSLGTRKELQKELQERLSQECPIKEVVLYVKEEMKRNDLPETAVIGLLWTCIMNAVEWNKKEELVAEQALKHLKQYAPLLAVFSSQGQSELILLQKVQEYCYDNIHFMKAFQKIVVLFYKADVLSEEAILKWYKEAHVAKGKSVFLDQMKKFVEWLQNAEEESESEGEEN
Chain of UniProt Q06481 (Q06481 whole entry, looked up): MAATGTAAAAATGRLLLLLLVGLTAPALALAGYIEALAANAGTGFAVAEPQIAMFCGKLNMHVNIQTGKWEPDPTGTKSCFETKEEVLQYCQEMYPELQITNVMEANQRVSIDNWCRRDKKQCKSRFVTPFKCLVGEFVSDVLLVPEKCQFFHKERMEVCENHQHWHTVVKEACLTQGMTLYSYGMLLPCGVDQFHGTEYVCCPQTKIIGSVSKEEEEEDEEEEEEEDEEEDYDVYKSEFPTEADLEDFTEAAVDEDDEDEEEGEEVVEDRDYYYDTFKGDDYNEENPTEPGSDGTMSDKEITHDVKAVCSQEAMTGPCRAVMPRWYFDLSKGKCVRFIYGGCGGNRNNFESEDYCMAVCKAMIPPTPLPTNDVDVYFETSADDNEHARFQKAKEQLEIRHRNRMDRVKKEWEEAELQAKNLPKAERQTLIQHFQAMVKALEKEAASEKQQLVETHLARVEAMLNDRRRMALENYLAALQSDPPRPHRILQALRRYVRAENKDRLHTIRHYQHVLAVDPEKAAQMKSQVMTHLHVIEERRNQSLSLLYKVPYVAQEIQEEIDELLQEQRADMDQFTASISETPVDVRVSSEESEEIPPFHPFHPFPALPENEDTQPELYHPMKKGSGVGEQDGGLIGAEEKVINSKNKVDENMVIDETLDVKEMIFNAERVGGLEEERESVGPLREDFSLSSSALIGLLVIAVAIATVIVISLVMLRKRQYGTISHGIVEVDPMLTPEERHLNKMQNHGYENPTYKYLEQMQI
Chain of UniProt P55957 (P55957 whole entry, looked up): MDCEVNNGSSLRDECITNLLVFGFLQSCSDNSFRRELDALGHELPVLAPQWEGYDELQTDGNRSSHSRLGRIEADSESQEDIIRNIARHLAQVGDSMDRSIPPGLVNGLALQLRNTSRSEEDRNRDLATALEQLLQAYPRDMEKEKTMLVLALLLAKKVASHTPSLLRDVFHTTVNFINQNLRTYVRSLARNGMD
Chain of UniProt P10398 (P10398 whole entry, looked up): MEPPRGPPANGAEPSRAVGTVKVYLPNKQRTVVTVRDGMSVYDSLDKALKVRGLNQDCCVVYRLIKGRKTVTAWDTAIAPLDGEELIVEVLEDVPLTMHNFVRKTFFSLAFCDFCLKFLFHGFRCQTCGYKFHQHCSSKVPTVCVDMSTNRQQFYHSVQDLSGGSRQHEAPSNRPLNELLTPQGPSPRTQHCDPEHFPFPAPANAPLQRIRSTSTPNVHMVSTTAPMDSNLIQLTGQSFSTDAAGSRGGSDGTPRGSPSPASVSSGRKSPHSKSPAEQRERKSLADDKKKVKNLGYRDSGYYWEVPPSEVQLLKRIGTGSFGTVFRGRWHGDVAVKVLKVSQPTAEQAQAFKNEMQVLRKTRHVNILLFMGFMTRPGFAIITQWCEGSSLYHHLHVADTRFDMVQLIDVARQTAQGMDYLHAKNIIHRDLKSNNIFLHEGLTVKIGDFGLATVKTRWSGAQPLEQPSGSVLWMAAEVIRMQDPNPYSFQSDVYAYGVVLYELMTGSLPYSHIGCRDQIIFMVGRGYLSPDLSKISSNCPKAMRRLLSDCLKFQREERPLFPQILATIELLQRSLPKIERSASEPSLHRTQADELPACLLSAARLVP
Chain of UniProt P30043 (P30043 whole entry, looked up): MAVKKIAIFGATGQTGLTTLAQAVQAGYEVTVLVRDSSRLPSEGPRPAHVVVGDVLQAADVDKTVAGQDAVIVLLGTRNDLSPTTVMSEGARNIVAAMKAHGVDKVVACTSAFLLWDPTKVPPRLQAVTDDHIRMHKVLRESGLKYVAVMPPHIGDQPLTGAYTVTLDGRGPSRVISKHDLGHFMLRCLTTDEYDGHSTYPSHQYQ
Chain of UniProt Q8WUW1 (Q8WUW1 whole entry, looked up): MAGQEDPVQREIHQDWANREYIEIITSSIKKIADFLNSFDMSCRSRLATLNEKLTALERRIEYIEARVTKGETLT

Compound in the first assay: C1=CC=C(C=C1)[C@H](COC2=CC3=C(C=C2)NC(=O)N3)NC(=O)C4=CC=CN(C4=O)CC5=CC(=C(C=C5)F)F
The experiment in a line: log2 fold change, soluble protein after heating vs DMSO (PISA); higher = thermal stabilisation; K562 cells, 10 uM, 30 min; active = over 0.2 and 3.5 SD of the protein, either way, in both replicates (recomputed). A digest of the protocol:
(§1)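 K562 cells at 2×10^6 cells/mL were exposed to 10 μM compound for 30 min, then aliquots were heated for 3 min across 48°C-58°C, pooled, and extracted in PBS containing 0.5% NP-40 at 4°C. The supernatant after 21,000xg for 90 min was taken as soluble protein and measured by TMTpro 16plex LC-MS/MS with channel sums equalised. Thermal stability is reported relative to control samples, with values from duplicates. Fold changes are given on a log2 scale.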
Turning to AUH (UniProt Q13825), the log2 fold change was 0.015.
For the target BZW2 (UniProt Q9Y6E2), the log2 fold change is -0.069.
Still for that read-out and setting: the same measure for ARFIP1 isoform 2 (UniProt P53367): 0.009; for ANP32E (UniProt Q9BTT0): -0.092.
As for B4GALNT1 (UniProt Q00973), the log2 fold change was -0.029.
Consider ATXN7L3 isoform 2 (UniProt Q14CW9), for which the log2 fold change was -0.156.
For the target BAP1 (UniProt Q92560), the log2 fold change is -0.226.
The same measure, in the same setting: the same measure for ATP12A isoform 2 (UniProt P54707): -0.027; for BRK1 isoform 2 (UniProt Q8WUW1): 0.018.
Still for that read-out and setting: the same measure for ARAF (UniProt P10398): -0.05; for AP2S1 (UniProt P53680): -0.013; for BSCL2 isoform 4 (UniProt Q96G97): -0.07.
Take AKAP8 (UniProt O43823): the log2 fold change is 0.012.
On the same count and under the same terms, the same measure for ATP6V0A1 (UniProt Q93050): 0.281; for ANKRD29 (UniProt Q8N6D5): -0.012; for BID isoform 2 (UniProt P55957): -0.036.
On to ACO2 (UniProt Q99798), for which the log2 fold change is 0.
For the target ALKBH4 (UniProt Q9NXW9), the log2 fold change was 0.023.
As for ARFGAP2 (UniProt Q8N6H7), the log2 fold change was -0.006.
On to AHSA1 (UniProt O95433), for which the log2 fold change is -0.035.
On to AGPAT3 isoform 3 (UniProt Q9NRZ7), for which the log2 fold change is -0.012.
As for ACAD9 (UniProt Q9H845), the log2 fold change was 0.012.
The same measure, in the same setting: next, ARL4A (UniProt P40617): -0.027; BCLAF1 (UniProt Q9NYF8): 0.031; BLVRB (UniProt P30043): -0.029.
Consider ADPRHL2 (UniProt Q9NX46), for which the log2 fold change was -0.09.
On to ABHD11 (UniProt Q8NFV4), for which the log2 fold change was -0.008.
In the case of BCCIP (UniProt Q9P287), the log2 fold change was -0.044.
As for ACSL1 (UniProt P33121), the log2 fold change is -0.019.
With APLP2 (UniProt Q06481), the log2 fold change was 0.003.
On the same count and under the same terms, next, ADD2 isoform 9 (UniProt P35612): 0.02; AP2A2 isoform 2 (UniProt O94973): -0.021; AAMP (UniProt Q13685): -0.015.
The same measure, in the same setting: the same measure for ADK (UniProt P55263): 0.026; for ARRDC1 (UniProt Q8N5I2): 0.005.
For ACBD6 (UniProt Q9BR61), the log2 fold change was -0.033.

Compound in a further assay: CC1=C(SC2=C1C(=N[C@H](C3=NN=C(N32)C)CC(=O)N)C4=CC=C(C=C4)Cl)C
Described as above. A digest of the protocol: as §1
Regarding AUH (UniProt Q13825), the log2 fold change was 0.065.
Turning to BZW2 (UniProt Q9Y6E2), the log2 fold change was 0.042.
Regarding ANP32E (UniProt Q9BTT0), the log2 fold change is -0.037.
On to B4GALNT1 (UniProt Q00973), for which the log2 fold change was -0.068.
For BAP1 (UniProt Q92560), the log2 fold change is -0.123.
Same read-out and setting: next, ATP12A isoform 2 (UniProt P54707): 0.062.
As to BRK1 isoform 2 (UniProt Q8WUW1), the log2 fold change was -0.018.
Regarding ARAF (UniProt P10398), the log2 fold change was -0.003.
Still for that read-out and setting: the same measure for AP2S1 (UniProt P53680): -0.007; for BSCL2 isoform 4 (UniProt Q96G97): 0.106; for AKAP8 (UniProt O43823): -0.03.
With ANKRD29 (UniProt Q8N6D5), the log2 fold change is 0.199.
On to BID isoform 2 (UniProt P55957), for which the log2 fold change was 0.059.
Consider ACO2 (UniProt Q99798), for which the log2 fold change is 0.067.
Regarding ALKBH4 (UniProt Q9NXW9), the log2 fold change was -0.063.
On the same count and under the same terms, next, ARFGAP2 (UniProt Q8N6H7): 0.039; AHSA1 (UniProt O95433): 0.063.
As for AGPAT3 isoform 3 (UniProt Q9NRZ7), the log2 fold change was 0.064.
On to ACAD9 (UniProt Q9H845), for which the log2 fold change is 0.028.
Regarding BCLAF1 (UniProt Q9NYF8), the log2 fold change is 0.027.
Still for that read-out and setting: next, BLVRB (UniProt P30043): 0.027; ADPRHL2 (UniProt Q9NX46): 0.08.
Consider ABHD11 (UniProt Q8NFV4), for which the log2 fold change is 0.127.
In the case of BCCIP (UniProt Q9P287), the log2 fold change is -0.018.
Consider ACSL1 (UniProt P33121), for which the log2 fold change is 0.043.
Turning to APLP2 (UniProt Q06481), the log2 fold change is -0.003.
For AP2A2 isoform 2 (UniProt O94973), the log2 fold change was -0.02.
With AAMP (UniProt Q13685), the log2 fold change was -0.013.
Regarding ADK (UniProt P55263), the log2 fold change was 0.036.
For ARRDC1 (UniProt Q8N5I2), the log2 fold change is -0.462 (active).
For ACBD6 (UniProt Q9BR61), the log2 fold change was 0.087.

Compound in another assay: CC1=C2C(=CC=C1)N=C(N(C2=O)C3=CC=CC=C3C)CN4C=NC5=C(N=CN=C54)N
The assay is described as above. A digest of the protocol:
as §1
Consider AUH (UniProt Q13825), for which the log2 fold change was -0.116.
On to BZW2 (UniProt Q9Y6E2), for which the log2 fold change was 0.025.
As to ANP32E (UniProt Q9BTT0), the log2 fold change was 0.14.
With B4GALNT1 (UniProt Q00973), the log2 fold change is -0.001.
Take BAP1 (UniProt Q92560): the log2 fold change is -0.156.
As to ATP12A isoform 2 (UniProt P54707), the log2 fold change is 0.052.
For BRK1 isoform 2 (UniProt Q8WUW1), the log2 fold change is 0.025.
In the case of ARAF (UniProt P10398), the log2 fold change was 0.178.
As to AP2S1 (UniProt P53680), the log2 fold change is -0.036.
Regarding BSCL2 isoform 4 (UniProt Q96G97), the log2 fold change was -0.084.
Turning to AKAP8 (UniProt O43823), the log2 fold change is 0.105.
Regarding ANKRD29 (UniProt Q8N6D5), the log2 fold change is 0.248.
Consider BID isoform 2 (UniProt P55957), for which the log2 fold change was 0.081.
Consider ACO2 (UniProt Q99798), for which the log2 fold change was 0.044.
Regarding ALKBH4 (UniProt Q9NXW9), the log2 fold change was -0.078.
Regarding ARFGAP2 (UniProt Q8N6H7), the log2 fold change is 0.086.
Still for that read-out and setting: the same measure for AHSA1 (UniProt O95433): 0.015.
Take AGPAT3 isoform 3 (UniProt Q9NRZ7): the log2 fold change was 0.021.
Take ACAD9 (UniProt Q9H845): the log2 fold change was 0.031.
For BCLAF1 (UniProt Q9NYF8), the log2 fold change was -0.118.
Turning to BLVRB (UniProt P30043), the log2 fold change was -0.01.
As to ADPRHL2 (UniProt Q9NX46), the log2 fold change is 0.034.
ABHD11 (UniProt Q8NFV4): the log2 fold change was 0.136.
Consider BCCIP (UniProt Q9P287), for which the log2 fold change is 0.
For the target ACSL1 (UniProt P33121), the log2 fold change was 0.064.
Turning to APLP2 (UniProt Q06481), the log2 fold change was 0.
In the case of AP2A2 isoform 2 (UniProt O94973), the log2 fold change was 0.04.
As to AAMP (UniProt Q13685), the log2 fold change is 0.014.
With ADK (UniProt P55263), the log2 fold change is 0.154.
With ARRDC1 (UniProt Q8N5I2), the log2 fold change was -0.062.
As to ACBD6 (UniProt Q9BR61), the log2 fold change was 0.1.

The values are drawn from the supplement of paper PMC10849652.
